Measured values published in PubChem BioAssay (NCI).
Compounds without any hit were thinned out: in the full panel of roughly 83,000, 20% have a hit.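 96-well plates, one dose, 48 hours. Percent growth reported; active if below 10.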 Activity calls are given as the source filed them.

Columns and labels:
Assay in all cases: NCI-60 one-dose screen, 48 h (100 = growth as untreated, 0 = no growth, -100 = all killed)
Conditions in all cases: 10 µM unless noted
SR leukemia = test system: SR leukemia
RPMI-8226 leukemia = test system: RPMI-8226 leukemia
OVCAR-8 ovarian = test system: OVCAR-8 ovarian
OVCAR-5 ovarian = test system: OVCAR-5 ovarian
OVCAR-4 ovarian = test system: OVCAR-4 ovarian
SK-OV-3 ovarian = test system: SK-OV-3 ovarian
IGROV1 ovarian = test system: IGROV1 ovarian
HS 578T breast = test system: HS 578T breast
NCI/ADR-RES ovarian = test system: NCI/ADR-RES ovarian

Measured: growth

CCC(NC(c1cc2cccc3ccc4cccc1c4c32)c1nnnn1C(C)(C)C)C1CCCCC1 (configuration not stated)
inactive: SR leukemia 40.9% | RPMI-8226 leukemia 28.1% | OVCAR-8 ovarian 73.2% | OVCAR-5 ovarian 84.6% | OVCAR-4 ovarian 46.5% | SK-OV-3 ovarian 70.8% | IGROV1 ovarian 65.2% | HS 578T breast 84.5% | NCI/ADR-RES ovarian 74.4%

CC(=O)N1N=C(c2cccc(-n3cccc3)c2)CC1c1cccc(F)c1 (configuration not stated)
inactive: SR leukemia 96.2% | RPMI-8226 leukemia 93.7% | OVCAR-8 ovarian 98.2% | OVCAR-5 ovarian 95.8% | OVCAR-4 ovarian 101% | SK-OV-3 ovarian 97.3% | IGROV1 ovarian 96.9% | HS 578T breast 91% | NCI/ADR-RES ovarian 95.9%

Nc1nc(-c2cccc([N+](=O)[O-])c2)c(N=Nc2cccc([N+](=O)[O-])c2)s1
inactive: SR leukemia 67.5% | RPMI-8226 leukemia 34.3% | OVCAR-8 ovarian 19.9% | OVCAR-5 ovarian 53.4% | IGROV1 ovarian 27.6% | HS 578T breast 37.6% | NCI/ADR-RES ovarian 18.6%
active: OVCAR-4 ovarian -15.2% | SK-OV-3 ovarian -78%

CN1CCN(c2ccc(/C=N/n3cnc4oc(-c5ccccc5)cc4c3=N)cc2)CC1
inactive: SR leukemia 36.6% | RPMI-8226 leukemia 87.9% | OVCAR-8 ovarian 96.1% | OVCAR-5 ovarian 76.2% | OVCAR-4 ovarian 83.1% | SK-OV-3 ovarian 71.3% | IGROV1 ovarian 36.7% | HS 578T breast 63.8% | NCI/ADR-RES ovarian 81.3%

COC(=O)c1[nH]nc2c1C1(C(=O)c3cccc4cccc1c34)C(C#N)=C(N)O2 (configuration not stated)
inactive: SR leukemia 115% | RPMI-8226 leukemia 104% | OVCAR-8 ovarian 92% | OVCAR-5 ovarian 101% | OVCAR-4 ovarian 97.5% | SK-OV-3 ovarian 85.3% | IGROV1 ovarian 95.5% | HS 578T breast 86.8% | NCI/ADR-RES ovarian 106%

O=C(CSc1nc2ccccc2c(=O)n1-c1ccccc1)Nc1cccc(C(=O)/C=C/c2ccccc2Cl)c1
inactive: SR leukemia 89.2% | RPMI-8226 leukemia 68.5% | OVCAR-8 ovarian 99.5% | OVCAR-5 ovarian 108% | OVCAR-4 ovarian 102% | SK-OV-3 ovarian 115% | IGROV1 ovarian 107% | HS 578T breast 106% | NCI/ADR-RES ovarian 104%

CCNC(=O)N1CCc2cc(OC)c(OCCc3ccc(OC)nc3)cc2C1c1ccc(C)cc1C (configuration not stated)
active: SR leukemia 7.67% | RPMI-8226 leukemia 9.18% | HS 578T breast -2.81% | NCI/ADR-RES ovarian 7.35%
inactive: OVCAR-8 ovarian 15.5% | OVCAR-5 ovarian 31.4% | OVCAR-4 ovarian 52.5% | SK-OV-3 ovarian 54% | IGROV1 ovarian 17.2%

CC[C@@H](CO)Nc1ccc2ncc(C#Cc3cncc(C(=O)Nc4ccc(CN5CCN(C)CC5)c(C(F)(F)F)c4)c3)n2n1
active: SR leukemia -24.4% | RPMI-8226 leukemia -34.5% | OVCAR-8 ovarian -57.6% | OVCAR-5 ovarian -14% | OVCAR-4 ovarian -44.1% | SK-OV-3 ovarian -40% | IGROV1 ovarian -25.4% | HS 578T breast -41.5%
inactive: NCI/ADR-RES ovarian 55.1%

C[C@@H]1C[C@H]2C(=O)O[C@@H](C)C(NC(=O)[C@H](Cc3cc(F)cc(F)c3)NC(=O)Nc3ccc(C4CC4)cc3F)C(=O)N3CCC[C@H]3C(=O)N3CCCC[C@H]3C(=O)N[C@@H](CO)C(=O)N2C1 (some centres not stated)
inactive: SR leukemia 28.1% | RPMI-8226 leukemia 14.9% | OVCAR-8 ovarian 20.9% | OVCAR-5 ovarian 29.9% | OVCAR-4 ovarian 21.3% | SK-OV-3 ovarian 21% | IGROV1 ovarian 42.2% | HS 578T breast 32.7% | NCI/ADR-RES ovarian 36.1%

Cc1ccc(C2=Nn3c(nnc3-c3ccccc3)SC2)cc1
inactive: SR leukemia 14% | RPMI-8226 leukemia 23.1% | OVCAR-8 ovarian 25.9% | OVCAR-5 ovarian 62.9% | OVCAR-4 ovarian 67.3% | SK-OV-3 ovarian 24.7% | IGROV1 ovarian 49.5% | HS 578T breast 19.6% | NCI/ADR-RES ovarian 14.1%

COc1ccc(CCN2C(=O)CSC2=S)cc1
inactive: SR leukemia 65.8% | RPMI-8226 leukemia 33.3% | OVCAR-8 ovarian 102% | OVCAR-5 ovarian 95.7% | OVCAR-4 ovarian 92.8% | SK-OV-3 ovarian 111% | IGROV1 ovarian 109% | HS 578T breast 99.4% | NCI/ADR-RES ovarian 98.4%

CCOC(=O)c1c(Nc2ccccc2)nn2c(-c3ccc(Cl)cc3)ccnc12
inactive: SR leukemia 72.7% | RPMI-8226 leukemia 91.7% | OVCAR-8 ovarian 80.6% | OVCAR-5 ovarian 87.2% | OVCAR-4 ovarian 66.5% | SK-OV-3 ovarian 75.4% | IGROV1 ovarian 80.5% | HS 578T breast 72.6% | NCI/ADR-RES ovarian 63.6%

COc1cc(OC)c(/C=C/S(=O)(=O)Cc2ccc(OC)c(NCC(=O)NO)c2)c(OC)c1
inactive: SR leukemia 12.2% | RPMI-8226 leukemia 20.2% | OVCAR-5 ovarian 33.6% | OVCAR-4 ovarian 45.3% | SK-OV-3 ovarian 37.3% | HS 578T breast 17%
active: OVCAR-8 ovarian 8.29% | IGROV1 ovarian 9.44% | NCI/ADR-RES ovarian 7.63%

Cc1cc(-c2ccc(Cl)cc2)n(Cc2nnc(SCC(=O)Nc3ccc(S(N)(=O)=O)cc3)n2-c2ccc([N+](=O)[O-])cc2)n1
inactive: SR leukemia 72.5% | RPMI-8226 leukemia 64.3% | OVCAR-8 ovarian 88.7% | OVCAR-5 ovarian 98.5% | OVCAR-4 ovarian 86.5% | SK-OV-3 ovarian 112% | IGROV1 ovarian 96.9% | HS 578T breast 96.7% | NCI/ADR-RES ovarian 84.3%

CN1CCC(n2cc(Nc3ncc4c(=O)n(-c5c(Cl)cccc5Cl)cc(Br)c4n3)cn2)CC1
inactive: RPMI-8226 leukemia 20.7% | OVCAR-5 ovarian 43.5% | OVCAR-4 ovarian 33.8% | SK-OV-3 ovarian 32.7% | IGROV1 ovarian 15% | HS 578T breast 45.1% | NCI/ADR-RES ovarian 34%
active: SR leukemia -21.4% | OVCAR-8 ovarian 6.91%

CCNC(=O)N1CCc2cc(OC)c(OCCc3ccc(OC)nc3)cc2C1c1ccc(OC)cc1C (configuration not stated)
inactive: SR leukemia 10.9% | RPMI-8226 leukemia 31.4% | OVCAR-8 ovarian 42.4% | OVCAR-5 ovarian 51% | OVCAR-4 ovarian 67.1% | SK-OV-3 ovarian 54.6% | IGROV1 ovarian 33.8% | HS 578T breast 29.8% | NCI/ADR-RES ovarian 23.5%

O=C(Cn1c(-c2ccccc2)nc2cc(Cl)c(Cl)cc21)N=Nc1c(O)[nH]c2ccc(Cl)cc12
inactive: SR leukemia 67.9% | RPMI-8226 leukemia 59% | OVCAR-8 ovarian 83.5% | OVCAR-5 ovarian 80.5% | OVCAR-4 ovarian 77.9% | SK-OV-3 ovarian 85.6% | IGROV1 ovarian 87.9% | HS 578T breast 81.3% | NCI/ADR-RES ovarian 72.3%

c1cc(-c2nc3ccc4[nH]ncc4c3c3c2CCCC3)[nH]n1
inactive: RPMI-8226 leukemia 55.1% | OVCAR-8 ovarian 70.2% | OVCAR-5 ovarian 89% | OVCAR-4 ovarian 89.6% | IGROV1 ovarian 44.5% | HS 578T breast 41.3% | NCI/ADR-RES ovarian 78.8%
active: SR leukemia 7.95% | SK-OV-3 ovarian 9.7%

COc1ccc2[nH]cc(/C=N/Nc3nc4ccccc4s3)c2c1
inactive: SR leukemia 45.5% | RPMI-8226 leukemia 47.2% | OVCAR-8 ovarian 67.1% | OVCAR-5 ovarian 73.2% | OVCAR-4 ovarian 67.2% | SK-OV-3 ovarian 65.7% | IGROV1 ovarian 29.8% | HS 578T breast 60.6% | NCI/ADR-RES ovarian 66%

COc1ccc2[nH]cc(-c3csc4nc(-c5ccccc5)cn34)c2c1
inactive: SR leukemia 20.1% | OVCAR-8 ovarian 24.1% | OVCAR-5 ovarian 46.2% | OVCAR-4 ovarian 56.5% | SK-OV-3 ovarian 16.1% | IGROV1 ovarian 41.6%
active: RPMI-8226 leukemia 5.78% | HS 578T breast -3.7% | NCI/ADR-RES ovarian 5.97%

Cc1ccc(S(=O)(=O)NCCNc2nc(Nc3ccc(N4CCN(C)CC4)cc3)nc3ccsc23)cc1
inactive: SR leukemia 18.1% | RPMI-8226 leukemia 84.2% | OVCAR-8 ovarian 104% | OVCAR-5 ovarian 113% | OVCAR-4 ovarian 95.1% | SK-OV-3 ovarian 129% | IGROV1 ovarian 108% | HS 578T breast 89% | NCI/ADR-RES ovarian 100%

CCOc1ccccc1NC1=C(Cl)C(=O)c2nc(C)ccc2C1=O
active: SR leukemia -12.8% | RPMI-8226 leukemia -35.1% | OVCAR-8 ovarian 0.93% | OVCAR-4 ovarian -92% | IGROV1 ovarian -57.5% | HS 578T breast 1.05% | NCI/ADR-RES ovarian -9.58%
inactive: OVCAR-5 ovarian 40.8% | SK-OV-3 ovarian 85.3%

Cc1occc1-c1nc2s/c(=C/c3ccc(-c4cc(C(F)(F)F)ccc4Cl)o3)c(=O)n2n1
inactive: SR leukemia 101% | RPMI-8226 leukemia 99.5% | OVCAR-8 ovarian 103% | OVCAR-5 ovarian 105% | OVCAR-4 ovarian 102% | SK-OV-3 ovarian 110% | IGROV1 ovarian 103% | HS 578T breast 98.1% | NCI/ADR-RES ovarian 109%

COc1ccc(/C=C/C(=O)c2cccc(NC(=O)CSc3nc4ccccc4c(=O)n3-c3ccccc3)c2)cc1OC
inactive: SR leukemia 73% | RPMI-8226 leukemia 67.9% | OVCAR-8 ovarian 102% | OVCAR-5 ovarian 111% | OVCAR-4 ovarian 98.8% | SK-OV-3 ovarian 120% | IGROV1 ovarian 105% | HS 578T breast 100% | NCI/ADR-RES ovarian 105%

CNCc1cccc2c1OCCCCCCC(C)(O)CC(C)(C)S(=O)(=O)c1ccc(cc1)-c1cnc(N)c(n1)C(=O)N2 (configuration not stated)
active: SR leukemia -36.6% | RPMI-8226 leukemia -41.9% | IGROV1 ovarian 3.36%
inactive: OVCAR-8 ovarian 55.3% | OVCAR-5 ovarian 55.9% | OVCAR-4 ovarian 30.3% | SK-OV-3 ovarian 38.1% | HS 578T breast 24.1% | NCI/ADR-RES ovarian 43.2%

CCOC(=O)c1c(Nc2ccccc2)nn2c(-c3cccs3)ccnc12
inactive: SR leukemia 63.5% | RPMI-8226 leukemia 66.2% | OVCAR-8 ovarian 92.2% | OVCAR-5 ovarian 90.3% | OVCAR-4 ovarian 91.7% | SK-OV-3 ovarian 83.2% | IGROV1 ovarian 91.3% | HS 578T breast 90.2% | NCI/ADR-RES ovarian 87.4%

c1n[nH]cc1-c1nc2ccc3[nH]ncc3c2c2c1CCCC2
active: SR leukemia -9.78% | SK-OV-3 ovarian -19.6% | HS 578T breast -4.89%
inactive: RPMI-8226 leukemia 41.5% | OVCAR-8 ovarian 23.5% | OVCAR-5 ovarian 43.9% | OVCAR-4 ovarian 54.1% | IGROV1 ovarian 20.8% | NCI/ADR-RES ovarian 51.1%

COc1cc2oc(-c3cccc(N)c3)cc(=O)c2c(OC)c1OC
inactive: SR leukemia 87.2% | RPMI-8226 leukemia 97.8% | OVCAR-8 ovarian 98.7% | OVCAR-5 ovarian 101% | OVCAR-4 ovarian 99.7% | SK-OV-3 ovarian 125% | IGROV1 ovarian 107% | HS 578T breast 115% | NCI/ADR-RES ovarian 106%
